Shown are actives, neighbours in structure and some others; about 19% of the full set was active somewhere.
HT1080 IDH1KD tx – kills HT-1080 cells with IDH1 knockdown; HT-1080 IDH1 knockdown viability, ATP luminescence, 48 h; Potency, µM (titrated, usually from 46.1 µM), most hits filed as cytotoxic; 360,000 tested, 2% active; AID 686971
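% activity derives from luminescence (CellTiter-Glo), normalised to DMSO and no-cell wells. HT-1080-IDH1KD cells, 750/well, had 48 h compound exposure at 37 °C.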
IL-1B inflam inh – blocks inflammasome-driven IL-1 beta release. THP-1 LPS/ATP IL-1B secretion, AlphaLISA, 16 h; active compounds read low. activity change, % at 57.5 µM. 360,000 tested, 4.7% active; in the data active = activity change below about -50%; inconclusive = mostly about -30% to -49%
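THP-1 cells pretreated 1 hr with compounds (up to 57.5 uM final), then stimulated with LPS (250 ng/mL final) plus ATP (1.25 mM final); secreted IL-1B measured by AlphaLISA after 16 hr, decreased signal indicating inhibition.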
HT1080-NT tox – kills 2HG-producing HT-1080-NT fibrosarcoma cells | HT-1080-NT fibrosarcoma viability, CellTiter-Glo ATP luminescence, 48 h | Potency, µM (series often up to 46.1 µM), usual class: cytotoxic | 360,000 tested, 1.6% active | AID 686970;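 also: NT is the 2HG producing partner of a matched IDH1 knockdown line; nearly all actives have a fitted effect of over 55% in size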
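750 cells/well, RPMI + 5% FBS; 2 h settle, compound pin-transfer, 48 h at 37 degrees C. CellTiter-Glo 10 min RT, luminescence. Normalized to DMSO and media-only wells.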
DT40 TDP1 no CPT – qHTS for Inhibitors of human tyrosyl-DNA phosphodiesterase 1 (TDP1): qHTS in cells in absence of CPT | DT40 Tdp1-/- hTDP1 cells, no CPT, ATP luminescence, 48 h | Potency, µM (doses to about 46.2 µM), actives largely listed as inhibitors | 420,000 tested, 15% active | AID 686978, 2013; also: nearly all actives have a fitted effect of over 55% in size
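Readout: luminescence from CellTiter-Glo after 30 min in the dark at RT. Cells: DT40 Tdp1-/- with stable hTDP1, 400/well. Exposure: compounds alone, ≥48 hr, 37 °C.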
ELG1 repair inh – blocks ELG1-dependent DNA repair in HEK293T cells. 330,000 tested, 2.3% active. AID 504467. HEK293T ELG1-luciferase reporter, luminescence, 16 h; DNA damage induced by 5-fluorouridine. Potency, µM (titrated, usually from 46.1 µM), usual class: inhibitors; also: nearly all actives have a fitted effect of over 55% in size
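In this reporter screen, reduction of luminescence relative to DMSO vehicle indicated activity. Compounds and 5-fluorouridine were added together to 2,000 cells per well, incubated for 16 hr at 37 °C, then developed with ONE-Glo.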
TDP1 cell CPT – DT40-hTDP1 cell growth loss with CPT. chicken DT40 Tdp1-/-;hTDP1 cells + 20 nM CPT, ATP luminescence, 48 h. Potency, µM (doses to about 46.2 µM), most hits filed as inhibitors. 420,000 tested, 12% active. AID 686979; also: nearly all actives have a fitted effect of over 55% in size
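Chicken DT40 Tdp1-/- cells complemented with human TDP1, 400 cells/well, exposed to compounds plus 20 nM camptothecin for at least 48 h at 37 C; viability read as ATP content by CellTiter-Glo luminescence.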
Numbers stand for hits; . = inactive; ? = inconclusive; / = no result shown; [ ] = dose if it differs, or a comment. Unless noted, calls follow the shape of the dose curve; as a rule, active = well fitted curve in the direction sought with a large enough effect; inconclusive = small, poorly fitted or top-dose-only effect, or another doubt; inactive = no such curve, though single readings can be large; an effect the other way counts as inactive or inconclusive.

SMILES | HT1080 IDH1KD tx | IL-1B inflam inh | HT1080-NT tox | DT40 TDP1 no CPT | ELG1 repair inh | TDP1 cell CPT
COc1ccccc1C(=O)Nc1cccc(N2CCC(NCc3cnn(-c4ccccc4)n3)CC2)c1 | / | / | / | ? | / | .[9.04 µM]
c1ccc2c(c1)sc[n+]2CCC1CCCCC1 | / | / | / | 2.5µM | / | 5µM
O=C(COc1ccccc1C(=O)Nc1ccccc1)Nc1ccccc1-c1ccccc1 | / | / | / | ? | / | 12.6µM
COc1cccc(/C=C/C(=O)Nc2ccc3nc(N4CCN(C)CC4)cc(C)c3c2)c1OC | / | / | / | 5.2µM | / | 6.5µM
C=CCNc1oc(Cc2cccc3ccccc23)nc1C#N | . | . | . | . | . | .
C=CCn1c(O)c(N=O)c2ccccc21 | . | ? | . | . | . | .
O=c1[nH]c2cc3c(cc2cc1C(c1nnnn1C1CCCC1)N1CCSCC1)OCCO3 (centres undefined) | . | . | . | 18µM | . | 23µM
O=C(O)c1cccc(S(=O)(=O)NCC2COc3ccccc3O2)c1 (centres undefined) | . | . | . | . | . | .
O=C(O)CNC(=O)CC1S/C(=N/N=C/c2ccccc2O)NC1=O (centres undefined) | . | . | . | 16µM | . | 21µM
COC(=O)c1ccc(-n2c(/C=C/c3cc(OC)c(OC)c(OC)c3)nc3cc(Cl)ccc3c2=O)cc1 | / | / | / | 15µM | / | 18µM
COc1ccc(-c2c(-c3cc(OC)cc(OC)c3)n(C)c3ccc(-c4cnc(OC)nc4)cc23)cc1 | . | . | . | 18µM | ? | 21µM
Nc1nc(N)c(-c2ccccc2)s1 | / | / | / | . | / | .
COc1ccc(NC(=O)CNc2ccccc2C(C)=O)cc1S(=O)(=O)N1CCOCC1 | . | . | .[9.24 µM] | . | . | ?
COC(=O)c1ccc(-c2nc3ccccc3[nH]2)cc1 | ? | . | ? | 23.1µM | ? | ?
Cc1cccc(NC(=O)CSc2nc3c(oc4ccccc43)c(=O)n2Cc2ccco2)c1 | / | / | / | 16.4µM | / | 23.1µM
CN(c1ccccc1C(=O)Nc1ccc(CC#N)cc1)S(=O)(=O)c1ccccc1 | . | . | . | . | . | .
Cc1ccc2c(c1)c1c(n2CC(O)CNC2CCCCC2)CCCC1 (centres undefined) | 16µM | -112 | 21µM | 15µM | ? | 23µM
CC1CC(=O)NN=C1c1ccc(NCCO)c([N+](=O)[O-])c1 (centres undefined) | . | . | . | . | . | .
COc1ccc(CCNC(=O)Nc2cc(F)c(F)cc2Cl)cc1OC | . | . | . | 8.2µM | . | 23.1µM
Cc1cc(C)cc(NC(=O)CCC(=O)N2CCSc3ccccc32)c1 | . | . | . | 18µM | . | ?
COc1ccc(-n2c(=S)[nH]c3cc(C(=O)NCc4ccccc4)ccc3c2=O)c(OC)c1 | . | . | . | ? | . | ?
COc1ccc(C(=O)N/N=C/c2c[nH]c3ccccc23)cc1 | . | . | . | . | ? | .
COc1ccc(C(=O)NNC(=O)CN2CCC(n3nnc4cc(F)ccc43)CC2)cc1 | . | . | . | . | . | .
CC1(C(=O)NS(=O)(=O)c2ccccc2C(F)(F)F)CCN1C(=O)COc1ccc(Cl)cc1 (centres undefined) | . | . | ? | . | / | .
Cc1onc(-c2ccccc2)c1C(=O)NNC(=S)NC(=O)c1ccc(Br)cc1 | ? | . | ? | ? | . | ?
SMILES | HT1080 IDH1KD tx | IL-1B inflam inh | HT1080-NT tox | DT40 TDP1 no CPT | ELG1 repair inh | TDP1 cell CPT
O=C(Nc1cccc(S(=O)(=O)C(F)F)c1)c1ccc(S(=O)(=O)N2CCOCC2)cc1 | . | . | . | 18µM | ? | .
COc1ccc(/C=C2/CCC(CN3CCOCC3)C2=O)cc1 (centres undefined) | 6.51µM | -102.9 | ? | 1.16µM | / | 1.16µM
COCCCNC(=O)c1cc(Sc2nnc(C)s2)nc2ccccc12 | . | . | . | . | . | .
CCN(CC)CCNC(=O)c1cn(CC)c2cc(N3CCN(C)CC3)c(F)cc2c1=O | . | . | . | . | . | .
CCc1nc2c(OCc3ccc(F)cc3)cccn2c1N(C)C(=O)c1ccco1 | . | . | . | ? | / | .
COc1ccc(-c2cc3nc(C)n(N)c(=O)c3s2)cc1 | 5.8µM | . | 4.1µM | 5.8µM | ? | 5.8µM
Cc1cc(=O)c(C(=O)Nc2cccc(C(=O)NC3CC3)c2)nn1-c1ccccc1 | . | . | . | . | / | .
COc1ccc(CCNC(=O)CN(c2ccccc2OC)S(=O)(=O)c2ccc(C)cc2)cc1 | . | -51 | . | 23µM | ? | 21µM
CCC(=O)C1=C(c2ccc(OC)c(OC)c2)N(C(=O)CC)n2c(nnc2-c2ccc(C)cc2)S1 | / | / | / | . | / | .
Cc1ccccc1-c1ccc2c(c1)O[C@@H](CN(C)C(=O)Nc1ccc(C(F)(F)F)cc1)[C@H](C)CN([C@@H](C)CO)S2(=O)=O | 16µM | ? | 16µM | 13µM | / | 21µM
CCc1ccc(C(=O)C(C)OC(=O)c2nc3nc(C)cc(C)n3n2)cc1 (centres undefined) | . | . | . | . | . | .
Cc1ccc(CN2CCN(CCCn3cnc4c(OCc5ccccc5)ncnc43)CC2)cc1 | . | -54 | . | ? | / | 23µM
C=CCc1ccccc1OCCNCc1ccccc1 | ? | -91.2 | . | 16.4µM | . | ?
C=C(C)c1ccc(C(C)(C)NC(=O)NCc2ccco2)cc1 | .[9.24 µM] | . | . | . | . | .
CC(=O)N/C(=C/c1ccc([N+](=O)[O-])cc1)C(=O)O | . | . | . | . | . | .
COc1ccc(C(CNC(=O)CCNS(=O)(=O)c2ccc(Br)cc2)N2CCOCC2)cc1 (centres undefined) | . | . | . | . | / | .
Cn1c(=O)cc(OCCCC(=O)Nc2ccc(F)cc2)c2ccccc21 | / | / | / | 15µM | / | 13µM
Cc1c(C(=O)O)[nH]c2c1C(=O)CC(c1ccc(C(C)(C)C)cc1)C2 (centres undefined) | . | . | . | . | ? | .
O=[N+]([O-])c1ccc(/C=N/Nc2nc(N3CCCCC3)nc(N3CCCCC3)n2)cc1 | . | . | . | 16.4µM | . | ?
O=C1NC(=S)N/C1=C/c1ccc2c(c1)OCO2 | . | . | . | 5.8µM | . | ?
COc1ccc(C(=O)Nc2nc3ccc(OC)cc3s2)cc1 | . | . | . | ? | ? | ?
CCCCN1C2=C(C(=O)CC(C)(C)C2)C(c2ccccc2)C2=C1c1ccccc1C2=O (centres undefined) | . | . | . | 16µM | . | ?
COCCn1c(C)cc(C(=O)CSc2nc3ccccc3o2)c1C | . | . | ? | ? | ? | 26µM
Cc1nnc2sc(-c3ccc(NC(=O)c4ccc(-c5ccc(Cl)cc5Cl)o4)cc3)nn12 | . | . | . | ? | / | 16µM
CC1=CC(C)(C)Nc2ccc(OC(=O)CN3C(=O)c4cccc5cccc(c45)C3=O)cc21 | . | -107 | . | 2.6µM | . | 2.9µM
COC(=O)c1sccc1NC(=O)Nc1cccc(F)c1 | . | . | . | . | . | .

High-throughput results (PubChem BioAssay)
